Sampled rows, rich in hits. Any-hit rate of the full collection: about 3.1%.
IL-2 act: activators of IL-2; IL-2 activation reporter assay, cell-based qHTS; stimulated with anti-CD3/CD4/CD28 beads; in transgenic mouse T cells; activation, % (series mostly up to about 46 µM); 0.065% of 360,000 active; AID 652025; in the data active means activation above about 50%; inconclusive means mostly about 30% to 49%; further: 0% is about no effect
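Quantitative HTS in unstimulated transgenic mouse T cells, with memory T cells as non-tolerant control and PMA/ionomycin as tolerance-bypass control. Compound pretreatment lasted 60 minutes before 18 h bead stimulation; EGFP/DsRed fluorescence read.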
Nrf2 ARE act: activates Nrf2 signaling; 0.31% of 410,000 active; AREc32 ARE-luciferase reporter (MCF7-derived line), luminescence, 24 h; Potency, µM (doses to about 46.1 µM), for the others: at the top dose activation, usual class: activators; further: potency means the concentration at half of the fitted maximal effect; % of control where 0% means no effect; nearly all actives have a fitted effect of over 65% in size
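Luminescent ARE reporter assay in AREc32_Fluc cells: overnight plating at 37 deg C, 24 hr compound incubation, Steady-Glo added, 30 min RT before reading.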
BRCA1 expr act: BRCA1 expression activation | Potency, µM (doses to about 46.1 µM), inactives show at the highest dose activation, usual class: activators | 1.1% of 380,000 active | MCF7-BRCA1-FFLuc reporter, luminescence, 48 h; response scale: scaled: vehicle 0%, 10 µM genistein 100%; further: potency means the concentration at half of the fitted maximal effect; nearly all actives have a fitted effect of over 80% in size
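Reporter cells (MCF7, BRCA1 promoter-firefly luciferase) received library compounds across a concentration series for 48 h. End-point luminescence was measured and concentration-effect curves derived after normalization.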
ELG1 repair inh: inhibitors of ELG1-dependent DNA repair in HEK293T cells; AID 504467; HEK293T ELG1-luciferase reporter, luminescence, 16 h; DNA damage induced by 5-fluorouridine; Potency, µM (series often up to 46.1 µM), inactives show at the highest dose activity change, negative = inhibition, hits mostly inhibitors; 2.3% of 330,000 active; further: potency means the concentration at half of the fitted maximal effect; on the % scale 0 is the no-effect control and ±100 the full control effect; nearly all actives have a fitted effect of over 55% in size
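Luminescence from the luciferase reporter, measured 30 min after ONE-Glo reagent at room temperature, was the read-out. Beforehand, 2,000 cells per well were exposed for 16 hr at 37 °C to 5-fluorouridine together with compound or vehicle.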
Numbers without * were called inactive; ? = inconclusive; . = not tested or not shown; [ ] = dose if it differs, or a comment. Unless noted, the call rests on the fitted dose curve; in most records, active means well fitted curve in the direction sought with a large enough effect; inconclusive means small, poorly fitted or top-dose-only effect, or another doubt; inactive means no such curve, though single readings can be large; an effect the other way counts as inactive or inconclusive.

SMILES	IL-2 act	Nrf2 ARE act	BRCA1 expr act	ELG1 repair inh
C(=N\Nc1ccccn1)/c1ccc(N2CCOCC2)cc1	-0.5	0.0%	?	?
COc1cccc(-n2c(SCC(=O)Nc3sc4c(c3C(N)=O)CCC4)nc3ccccc3c2=O)c1	-0.6	0.0%	-24.4%	6.51µM*
CCOC(=O)Cc1ccc(NC(=O)NCc2ccc3c(c2)CCN3C(=O)CC)cc1	.	0.6%	.	.
CCC(CC)C(=O)N(CCc1ccc(OC)cc1)Cc1nc2ccccc2c(=O)[nH]1	-1.7	2.0%	-17.4%	23.1µM*
O=C(/C=C/c1ccc2c(c1)OCO2)c1ccc(F)cc1	-1.3	8.1%	52.4%	?
O=C(Nc1ccc(C(=O)N2CCOCC2)cc1)c1cc(-c2cccnc2)nc2ccc(Br)cc12	-1.5	3.5%	-60.7%	9.2µM*
COC(=O)c1ccccc1NC(=O)Cn1cc(S(=O)(=O)Cc2ccccc2F)c2ccccc21	.	1.9%	.	.
CCOc1ccc(S(=O)(=O)NCc2ccco2)c2ccccc12	-1.8	12.6µM*	0.3%	1.9%
c1ccc2c(c1)CCN(c1ncnc3c1[nH]c1ccccc13)C2	-2.5	1.9%	-98.5%	9.2µM*
COC(=O)[C@@]1(Cc2ccc(F)cc2)[C@H]2c3cc(C(=O)N(C)C)n(CCF)c3C[C@H]2CN1C(=O)c1ccccc1	0.0	0.8%	14.3%	.
Clc1ccc(OCCCN2CCCCC2)c(Br)c1	-0.5	0.5%	10µM*	?
COc1cccc(/C=N/Nc2nc3ccccc3n3cnnc23)c1O	16.3	-0.7%	-50.7%	8.2µM*
Cc1cc(C)c(C)c(C(=O)CSc2nnc(-c3ccc4[nH]c(C)c(C)c4c3)o2)c1C	0.0	-0.6%	-24.1%	16.4µM*
Cc1ccc(Cl)cc1N1CCN(C(=O)COc2ccc(S(=O)(=O)NC(C)C)cc2)CC1	-3.2	-0.5%	-35.1%	7.31µM*
O=C(Cn1nnc(-c2ccccc2F)n1)Nc1ccc2c(c1)OCCO2	-0.6	2.1%	8.91µM*	?
Cn1nnc2c(NCc3ccco3)ncnc21	.	.	13.1%	.
FC(F)(F)c1cc(-c2ccco2)nc(NCc2ccco2)n1	2.8	10µM*	-9.3%	-5.0%
COc1ccc(CNC(=O)Cn2ccc3cc(S(=O)(=O)N4CCCCC4)ccc32)c(OC)c1	.	6.0%	.	.
COc1cc(-c2cc(C(=O)OCC(=O)NC3CC3)c3ccccc3n2)cc(OC)c1OC	-0.4	2.9%	-20.3%	11.6µM*
COc1ccc(NC(=O)CN2CCCN(Cc3ccc(Cl)cc3)S2(=O)=O)cc1Cl	.	2.5%	.	.
COc1ccc(-c2csc3ncnc(N4CCN(c5cccc(OC)c5)CC4)c23)cc1	-4.5	-0.4%	-11.3%	6.51µM*
Cc1ccc(NC(=O)CN2C(=O)c3cccnc3Sc3ccccc32)cc1C	.	9.0%	.	.
Cc1ccc(C(=O)NCCn2c(N)c(C#N)c3nc4ccccc4nc32)cc1	53.8*	-0.2%	-23.7%	-2.3%
O=C(Nc1ccc2oc(-c3cccnc3)nc2c1)c1ccc(-c2ccccc2OC(F)(F)F)o1	.	5.2%	.	.
Cc1ccc(-c2cc(C(=O)OCC(=O)NC3CC3)c3ccccc3n2)cc1	0.3	4.1%	55.6%	-1.3%
SMILES	IL-2 act	Nrf2 ARE act	BRCA1 expr act	ELG1 repair inh
Cc1ccc(-c2cc(C(=O)N(C)Cc3cnn(C)c3C)c3cc(Br)ccc3n2)cc1	2.1	-0.1%	-84.8%	5.8µM*
CCCCn1nnnc1C1(C)CCC(=O)N1Cc1ccc(C)cc1 (configuration not stated)	0.4	3.1%	0.0%	.
CCCS(=O)(=O)NC(=O)C1(C)CCN(C(=O)c2ccc(C(F)(F)F)nc2C)C1 (configuration not stated)	1.7	0.8%	1.8%	.
CC(C)(C)OC(=O)C[C@@H]1C/C=C\C[C@@H](CC(=O)N(CCO)Cc2ccccc2)C(=O)NC[C@@H](c2ccccc2)OC1=O	-3.1	0.1%	0.0%	?
CC1CCc2nc(NC(=O)c3ccco3)sc2C1 (configuration not stated)	-2.5	5.7%	?	?
Cc1ccc(NC(=S)/C(C#N)=C2/Nc3ccccc3S2)cc1	-1.9	-5.0%	-84.5%	.
Cc1ccc(C)c(N2CCN(C3(c4ccccc4)C(=O)c4ccccc4C3=O)CC2)c1	.	0.2%	.	.
Cc1ccc(-n2cc(CN3CCNC(=O)CC3)c(-c3ccc(F)cc3)n2)cc1	-2.7	4.3%	-12.9%	-12.8%
CC[n+]1c(/C=C/N(C)c2ccccc2)n(-c2ccccc2)c2ccc(-c3nc4ccccc4s3)cc21	-0.7	-2.8%	-87.0%	4.11µM*
COc1ccc(-c2csc3ncnc(N4CCN(c5ccccc5Cl)CC4)c23)cc1	0.0	0.0%	-75.1%	13µM*
CC(C)(C)SCCNC(=O)/C=C/c1cccc([N+](=O)[O-])c1	-0.5	10µM*	52.5%	?
Cc1ccc(N/C=C/c2onc(C)c2[N+](=O)[O-])cc1	-0.4	7.0%	6.31µM*	?
O=C(Nc1ccccn1)C(=O)Nc1ccccn1	1.3	?	?	?
O=C1C(Nc2cccc(O)c2)=C(N2CCCCC2)C(=O)c2ccccc21	-0.6	0.1%	-83.7%	13µM*
O=C(Nc1nnc(-c2ccccc2F)s1)C1CCCO1 (configuration not stated)	0.2	3.16µM*	?	?
O=[N+]([O-])c1c(NCCO)cc(N2CCN(Cc3ccc4c(c3)OCO4)CC2)c2nonc12	-0.6	0.9%	15.2%	20.6µM*
COc1cccc(/C=C/C(=O)OCC(=O)c2c[nH]c3ccccc23)c1	0.6	9.1%	5.8%	?
CNC(=S)N/N=C1\CC(c2ccccc2)Oc2ccccc21 (configuration not stated)	-4.8	6.0%	-8.6%	23.7%
CCN(CCN1CCCC1)C(=O)c1cc(COc2ccccc2SC)on1	0.0	-0.3%	-9.7%	15.7%
O=C1N[C@@H](c2ccccc2)COC(=O)[C@@H](Cc2ccc(F)cc2)CC/C=C/C[C@H]1CC(=O)N(CCO)Cc1ccccc1	-0.9	-2.1%	0.0%	14.6µM*
CCOc1ccc(-c2nnc(SCC(=O)NCCC(C)C)nc2-c2ccc(OCC)c(OC)c2)cc1OC	.	0.1%	.	.
Clc1ccc(OCCSc2ncccn2)cc1	-3.6	-0.3%	11.2µM*	?
Cc1ccc(C)c(N2CCN(S(=O)(=O)c3ccc4c(c3)CCC(=O)N4)CC2)c1	.	.	.	-5.1%
Cc1ccc(Cn2nnc3c(=O)n(CC(=O)N4CCN(c5ccccc5)CC4)cnc32)cc1	1.5	0.4%	-23.9%	14.6µM*
Cc1ccc(C(=O)Cc2ccccc2)cc1	0.8	2.6%	47.1%	.
COc1cc(OC)c(NS(=O)(=O)c2c(C(=O)N3CCC(C)CC3)c(C)n(C)c2C)cc1Cl	.	0.4%	.	.
Cc1ccc(C(=O)CC(=O)c2ccccc2)cc1	-0.7	15.0%	5.01µM*	?
CC1CCN(CCCNC(=O)c2cc(Sc3ccc(F)cc3)nc3ccccc23)CC1	.	11.9%	.	.
CCN(Cc1ccccc1)C(=O)c1cc(-c2ccc(OC)c(OC)c2)nc2ccccc12	-6.2	4.1%	-56.1%	3.6%
CC1(Cc2ccc(C(F)(F)F)o2)C(=O)Nc2cc(-c3ccc(F)cc3F)ccc21 (configuration not stated)	-0.8	-3.7%	-52.5%	.

From PubChem BioAssay
